# Screening results (PubChem)
# Shown are actives, neighbours in structure and some others; about 3.6% of the full set was active somewhere.
# NPSR antag – qHTS Assay for Antagonists of the Neuropeptide S Receptor: cAMP Signal Transduction | Q6W5P4 | CHO-NPSR cells, cAMP TR-FRET, antagonist mode | Potency, µM (highest dose often 38.3 µM), for inactives: at the top dose activity change, negative = inhibition, usual class: inhibitors | 220,000 tested, 1% active | AID 1461, 2008; further: on the % scale 0 is the no-effect control and ±100 the full control effect; nearly all actives have a fitted effect of over 50% in size
# Target sequence (Q6W5P4 whole entry, looked up): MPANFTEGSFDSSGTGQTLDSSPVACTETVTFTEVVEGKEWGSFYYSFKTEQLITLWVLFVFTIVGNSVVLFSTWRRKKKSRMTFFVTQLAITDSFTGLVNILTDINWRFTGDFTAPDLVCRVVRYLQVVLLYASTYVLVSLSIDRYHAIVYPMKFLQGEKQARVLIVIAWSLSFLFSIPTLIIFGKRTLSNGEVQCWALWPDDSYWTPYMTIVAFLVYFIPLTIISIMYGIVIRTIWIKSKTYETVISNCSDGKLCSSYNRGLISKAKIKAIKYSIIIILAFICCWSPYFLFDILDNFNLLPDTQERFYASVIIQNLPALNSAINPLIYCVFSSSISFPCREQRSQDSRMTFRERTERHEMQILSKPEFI
# IMPase Li cell – qHTS Assay for Identifying the Cell-Membrane Permeable IMPase Inhibitors: Potentiation with Lithium | CHO-M1 cells, IP1 TR-FRET (IP-One), carbachol + lithium | Potency, µM (series often up to 59.4 µM), for inactives: at the highest dose activity, negative = IMPase inhibition, usual class: inhibitors | 210,000 tested, 0.35% active | AID 1457, 2008;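 further: IP1 builds up when IMPase is blocked and the TR-FRET signal falls; plate controls were basal vehicle for no effect and high inhibitor control for full effect; nearly all actives have a fitted effect of over 50% in size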
#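 CHO cells stably expressing M1 receptor (2000/well) were cultured 16–30 h, then exposed to compounds with a small lithium addition for 30 min at 37C. IP1 was measured by TR-FRET competition; AC50 from Hill fits.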
# Sfp PPTase inh – qHTS Assay for Inhibitors of Bacillus subtilis Sfp phosphopantetheinyl transferase (PPTase). 4'-phosphopantetheinyl transferase ffp (Bacillus subtilis), Q9F4F7. Biochemical Sfp PPTase activity, qHTS. Potency, µM, for the others: largest response in the series, negative = inhibition, most hits filed as inhibitors. 310,000 tested, 3.5% active. AID 1490, 2009;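 further: the enzyme is Sfp with the accession as filed and its product quenches rhodamine fluorescence; 0% = enzyme reaction without inhibitor and -100% = no enzyme wells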
#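 With Hepes-Na pH 7.6 buffer containing 10 mM MgCl2, Sfp (15 nM) modified BHQ-2-YbbR (12.5 uM) using rhodamine-CoA (5 uM). Two reads 30 minutes apart at 525/598 nm yielded each well's rate.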
# GCN5L2 inh – qHTS Assay for Inhibitors of GCN5L2; GCN5L2 HAT assay, ThioGlo1 CoA-SH fluorescence; AID 504327, 2011; 390,000 tested, 0.21% active; Histone acetyltransferase KAT2A (Homo sapiens), Q92830; Potency, µM (doses to about 58.9 µM), for the others: top-dose activity change, negative = inhibition, actives largely listed as inhibitors; further: on the % scale 0 is the no-effect control and ±100 the full control effect
#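 Free CoA generated was detected with ThioGlo1 (50uM) fluorescence at Ex340nm/Em540nm, read immediately and after 20 min at room temperature. Enzyme, 20 nM in HEPES pH 7.5 buffer, saw compounds 15 min before adding 75uM H3(1-25) peptide and 70uM acetyl-CoA.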
# Epigenetic reg – Quantitative High-Throughput Screen for Regulators of Epigenetic Control; murine LDR cells, GFP reporter derepression, 30 h; 280,000 tested, 0.2% active; Potency, µM (titrated, usually from 53.9 µM), without a hit: at the top dose GFP activation, hits mostly activators; further: % of control where 0% means no effect; nearly all actives have a fitted effect of over 60% in size
#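 Derepression of a silenced CMV-GFP reporter in murine LDR cells is scored by enumerating GFP-positive cells with a laser-scanning microplate cytometer after 30 hours of treatment at 37 C.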
# JMJD2E inh – qHTS Assay for Inhibitors of Human Jumonji Domain Containing 2E (JMJD2E); JMJD2E catalytic domain, FDH-coupled NADH fluorescence (FDH is formaldehyde dehydrogenase); Potency, µM (doses to about 57.1 µM), for the others: at the highest dose activity change, negative = inhibition, most hits filed as inhibitors; 230,000 tested, 1.6% active; Lysine-specific demethylase 4E (Homo sapiens), B2RXH2; active means well fitted inhibition curve with a large enough effect, not every such curve was filed as active; inconclusive means small, poorly fitted or top-dose-only effect, or another doubt; inactive means no such curve, though single readings can be large or run the other way;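 further: 0% = wells with enzyme and -100% = buffer wells without enzyme; nearly all actives have a fitted effect of over 50% in size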
# Target sequence (B2RXH2 1-337 limits assumed): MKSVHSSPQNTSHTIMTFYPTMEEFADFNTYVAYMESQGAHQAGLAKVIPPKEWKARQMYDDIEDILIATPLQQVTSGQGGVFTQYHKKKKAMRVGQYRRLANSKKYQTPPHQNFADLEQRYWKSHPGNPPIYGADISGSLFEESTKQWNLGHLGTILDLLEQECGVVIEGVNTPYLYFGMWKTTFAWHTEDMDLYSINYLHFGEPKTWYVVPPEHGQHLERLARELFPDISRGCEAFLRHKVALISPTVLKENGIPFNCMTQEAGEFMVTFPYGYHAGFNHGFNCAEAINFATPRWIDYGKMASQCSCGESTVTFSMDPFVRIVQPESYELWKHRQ
# An asterisk follows results filed as active; u = inconclusive; x = not tested or not shown; ! = a repeat was not active; [ ] = another dose, or the depositor's remark. Unless noted, the call rests on the fitted dose curve; in most records, active means well fitted curve in the direction sought with a large enough effect; inconclusive means small, poorly fitted or top-dose-only effect, or another doubt; inactive means no such curve, though single readings can be large; an effect the other way counts as inactive or inconclusive. Potency means the concentration at half of the fitted maximal effect.
SMILES,NPSR antag,IMPase Li cell,Sfp PPTase inh,GCN5L2 inh,Epigenetic reg,JMJD2E inh
O=C(/C=C/c1ccco1)NC(=S)Nc1cccc(C(=O)O)c1,x,x,79µM*,-1%,x,x
CNCc1ccccc1Sc1cc(O)ccc1O,-19%,17%,22µM*,-13%,14%,u
CCOc1ccccc1NC(c1nnc(-c2ccccc2)o1)c1ccc(F)cc1Cl (stereo unspecified),x,x,x,-4%,-1%,x
Clc1ccc(OCCOCCN2CCCCC2)c(Br)c1,3%[46.1 µM],18%[38.3 µM],56µM*,u,-1%,-25%
Cc1occc1C(=O)n1nnc2ccccc21,3%[46.1 µM],-4%[38.3 µM],32µM*,x,1%,2%
O=C(/C=C/c1ccc(Cl)cc1)c1cccnc1,19%[46.1 µM],3%[38.3 µM],u,-4%,u,5%
C#CCCCO/N=C1/C[C@@H](O)[C@@H](O)[C@@H]2[C@@H]3C(=O)N(C[C@@H]4CCCO4)C(=O)[C@H]3CC[C@H]12,x,x,-13%,x,0%[10.1 µM],x
CCC(=O)c1ccc2c(c1)N(CCCN1CCN(CCO)CC1)c1ccccc1S2,x,x,79µM*,-23%,x,x
COc1ccc(CCNC(=O)C23CN(Cc4ccccc4)CC2C(c2ccc([N+](=O)[O-])cc2)=NO3)cc1 (stereo unspecified),u,7%,50µM*,-9%,-1%,-2%
O=C(Cn1nnc(-c2ccc(F)cc2)n1)OCC(=O)c1ccccc1,-4%,7%,79µM*,-2%,-1%,-16%
O=C(Nc1cc(-c2ccc(F)c(F)c2)no1)c1ccccc1F,x,x,x,1%,2%,x
CCOC(=O)C1=C(CSc2nc(CC)c(C)cc2C#N)OC(N)=C(C#N)C1c1ccc(OC)cc1 (stereo unspecified),-19%[46.1 µM],6%,7.9µM*,-19%,0%,-2%
Fc1ccc(/C=N/n2c(-c3cccs3)n[nH]c2=S)cc1,-17%[46.1 µM],38%[38.3 µM],50µM*,-11%,0%,2%
C/C(CCC1CC(C)(C)OC1=O)=N\NC(N)=S (stereo unspecified),25%,x,45µM*,0%,-1%,0%
CN(CC(=O)Nc1ccc(Cl)cc1)C1CCCCC1,x,x,21%,-1%,x,x
NS(=O)(=O)c1ccc(N/N=C/c2ccc(O)cc2O)c([N+](=O)[O-])c1,44%,x,8%,1%,-1%,-8%
COc1ccc(C(=O)n2nnc3ccccc32)cc1Br,-17%[46.1 µM],-4%[38.3 µM],12%,-2%,0%,-9%
COc1ccc(C(=O)CN2CCN(c3ccc(Cl)cc3)CC2)cc1OC,x,x,79µM*,2%,x,x
O=C(NC1=C(NC2CCS(=O)(=O)C2)C(=O)c2ccccc2C1=O)c1ccccc1 (stereo unspecified),-40%,13%,35µM*,10%,1%,6%
NC(=S)N/N=C/c1ccc(-c2cccc([N+](=O)[O-])c2)o1,u,11%[38.3 µM],-1%,-15%,16µM*,2%
CN(C)CCCn1c(=O)n(CCc2ccccc2)c(=O)c2c3c(sc21)CCCCC3,-20%,x,10%,0%,0%,4%
O=C(CN1CCN(c2ccc(O)cc2)CC1)Nc1cc([N+](=O)[O-])ccc1Cl,-9%,3%,u,-3%,-3%,14µM*
Nc1nc2ccc(S(=O)(=O)N3CCCCC3)cc2s1,-20%[46.1 µM],32%[38.3 µM],10µM*,-5%,8%,1%
CCc1ccccc1NC(=O)CSc1nncn2c1cc1oc(C)cc12,x,x,x,-10%,4%,x
COc1ccccc1Nc1nc(-c2sc(NC(=O)c3ccccc3)nc2C)cs1,-7%[46.1 µM],-8%[38.3 µM],1%,24%,2%,2%
SMILES,NPSR antag,IMPase Li cell,Sfp PPTase inh,GCN5L2 inh,Epigenetic reg,JMJD2E inh
C[C@H]1O[C@@H](n2cc(F)c(=O)[nH]c2=O)[C@H](O)[C@H]1O,x,x,x,-4%,x,x
CCOC(=O)/C=C/C(=O)Nc1cccc([N+](=O)[O-])c1,u,-6%,2.8µM*,u,-1%,4%
Cc1ccc(NC(=O)CC2Sc3ccc(C(F)(F)F)cc3NC2=O)cc1 (stereo unspecified),x,x,x,1%,0%,x
CCCCCC(=O)N(O)C1CC(=O)N(c2ccccc2)C1=O (stereo unspecified),-6%[46.1 µM],-5%[38.3 µM],13µM*,-21%,-1%,-6%
Cc1cc([N+](=O)[O-])nn1CC(=O)NCCCN1CCOCC1,x,x,22%,-6%,x,x
Cc1cc(C)c2c(c1)-c1c(ssc1=S)C(C)(C)N2C(=O)CSc1nncn1C,u,-4%[38.3 µM],50µM*,-6%,-3%,-1%
CCOC(=O)C(C(=O)OCC)c1cc(Br)c2noc3c2c1C(=O)c1ccccc1-3,4µM*,77%[38.3 µM],0.71µM*,u,3.5µM*,u
Cc1ccc(C(O)(C(=O)NN(C(=O)c2ccccc2)c2ccccc2)c2ccc(C)cc2)cc1,-29%,14%,22%,18%,0%,-2%
Cn1cc(CN2CCc3c([nH]c4ccccc34)C2C(C)(C)C)cn1 (stereo unspecified),13%,5%,-1%,-21%,6%,u
COc1ccc(-c2cn3nc(N4CCCC(C(=O)Nc5cc(C)ccc5C)C4)sc3n2)cc1 (stereo unspecified),x,x,x,-8%,5%,x
O=C(CSc1nc2nc(-c3cccs3)cc(C(F)(F)F)c2c(=O)[nH]1)NCc1ccco1,11%[46.1 µM],8.9µM*,-11%,-14%,-1%,u
Cc1cc(C)c(OCC(=O)Nc2nc(-c3ccccn3)cs2)c(C)c1,-19%,3%,-3%,-8%,-1%,-18%
O=C1CCC2S/C(=C/Nc3ccc(C(F)(F)F)cc3)C(=O)N12 (stereo unspecified),-29%,22%,22µM*,-7%,4%,-2%
CCc1cc2c(nc1CC)CCN(CC/C(C)=N/OC[C@H]1O[C@H](c3ccccc3)C=C[C@@H]1Oc1ccc(OC)cc1)C2,-21%,25%,-5%,-5%,0%[10.1 µM],35µM*
CCCCC(=O)NC(=S)NNC(=O)CCc1ccccc1,-29%,x,-28%,18%,3%,u
CS[C@@H]1SC[C@H]2C(=O)N(C)C(C(C)C)C(=O)OC[C@@H](NC(=O)c3cnc4ccccc4n3)C(=O)N[C@@H](C)C(=O)N(C)[C@H]1C(=O)N(C)C(C(C)C)C(=O)OC[C@@H](NC(=O)c1cnc3ccccc3n1)C(=O)N[C@@H](C)C(=O)N2C (stereo partly specified),x,x,7%,15%,x,x
COc1ncc2nc(-c3ccccc3)c(=O)n(C3CC3)c2n1,x,-4%,13%,-10%,x,x
CC1(CC(=O)Nc2ccccc2)NC(=S)N(c2ccccc2)N1 (stereo unspecified),12%,0%,u,-7%,1%,-9%
